MITF inh – MITF inhibitors, primary screen, biochemical, AlphaScreen, human; AID 1259374, 2018; Microphthalmia-associated transcription factor (Homo sapiens), O75030; inhibition, % at 2.6 µM; 650,000 compounds, 0.91% hits; AlphaScreen MITF homodimerization, bead proximity signal; in the data active = inhibition above about 50%
GPR151 ag – activators of human GPR151, primary screen, cell-based, PathHunter beta-arrestin, luminescence; PathHunter beta-arrestin GPR151 cells; activation, % at 11.2 µM; 650,000 compounds, 1% hits; G-protein coupled receptor 151 (Homo sapiens), Q8TDV0; in the data active = activation above about 4.9%
FBW7 activator – FBW7 E3 ligase activators, primary screen, biochemical, AlphaScreen, human. normalized activity (activation), % at 26.1 µM. AlphaScreen FBW7–phospho-cyclin E peptide binding, activator screen. AID 1259310, 2017. F-box/WD repeat-containing protein 7 (Homo sapiens), Q969H0. 650,000 compounds, 0.13% hits; in the data active = normalized activity above about 1.9%;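 note: purified mutant Fbw7 with reduced substrate affinity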
Target sequence (Q969H0 whole entry, looked up): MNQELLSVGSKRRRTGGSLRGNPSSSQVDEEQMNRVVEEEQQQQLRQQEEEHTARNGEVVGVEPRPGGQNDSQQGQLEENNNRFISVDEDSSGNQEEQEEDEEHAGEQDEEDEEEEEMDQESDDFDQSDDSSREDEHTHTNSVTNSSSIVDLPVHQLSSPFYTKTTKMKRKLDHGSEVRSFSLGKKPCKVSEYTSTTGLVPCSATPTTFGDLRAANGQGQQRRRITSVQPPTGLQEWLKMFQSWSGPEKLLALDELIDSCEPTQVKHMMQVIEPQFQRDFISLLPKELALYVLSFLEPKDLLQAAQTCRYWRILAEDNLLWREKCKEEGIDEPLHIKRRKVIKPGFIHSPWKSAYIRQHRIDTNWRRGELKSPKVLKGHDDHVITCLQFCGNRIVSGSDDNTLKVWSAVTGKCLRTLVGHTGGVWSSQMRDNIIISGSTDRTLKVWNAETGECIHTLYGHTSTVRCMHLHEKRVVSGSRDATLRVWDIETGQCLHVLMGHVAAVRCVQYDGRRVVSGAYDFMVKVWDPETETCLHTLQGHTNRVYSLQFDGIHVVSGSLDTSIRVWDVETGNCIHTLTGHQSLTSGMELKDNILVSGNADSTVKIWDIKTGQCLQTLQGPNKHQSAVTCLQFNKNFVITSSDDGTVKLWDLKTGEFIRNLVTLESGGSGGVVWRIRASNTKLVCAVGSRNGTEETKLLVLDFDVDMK
TEAD-YAP inh – TEAD-YAP interaction inhibition, primary screen, TEAD-YAP interaction inhibitor project, luminescence, HEK-TIYL cells | 640,000 compounds, 1.4% hits | TEAD-Gal4/YAP UAS-luciferase luminescence | inhibition, % at 9.12 µM; in the data active = inhibition above about 32%
MITF confirm – MITF inhibitors, retest of hits, confirmation, biochemical, AlphaScreen, triplicate; shares compounds with MITF inh; AlphaScreen MITF homodimerization, biotin/His-MITF beads; inhibition, % at 2.6 µM; 4,700 compounds, 16% hits;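 active = inhibition above a cutoff derived from the DMSO control wells, cut at about 28% in these data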;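 note: inhibitors lower the bead chemiluminescence by keeping MITF from dimerizing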
AlphaScreen DR – AlphaScreen optical interference compounds, dose response, counter-screen, biochemical, HTS; shares compounds with MITF inh; AlphaScreen optical interference counterscreen, cell-free; IC50, µM; 480 compounds, 6% hits; AID 1259373, 2018; call rule not given here
AlphaScreen intf2 – AlphaScreen optical interference compounds, counter-screen for MITF inhibitor project, biochemical, triplicate; LysRS AlphaScreen counterscreen, signal interference; shares compounds with MITF inh; 4,700 compounds, 7.6% hits; inhibition, % at 2.6 µM;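 active = inhibition above a cutoff derived from the DMSO control wells, cut at about 30% in these data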
A number is an active result; 0 = inactive; - = no result shown. This is a sample that favours compounds with a hit; in the whole collection about 3.4% have one here.

SMILES	MITF inh	GPR151 ag	FBW7 activator	TEAD-YAP inh	MITF confirm	AlphaScreen intf2	others
Cc1ccc2c(c1)CN(CCNC(=O)CCc1ccco1)CC(C)O2 (stereo unspecified)	0	0	0	0	-	-
CC(=O)Oc1cccc(C(=O)Nc2cc(C(=O)O)ccc2C)c1	102	0	0	0	0	0
NCCNCCOCCOc1cccc(Cl)c1Cl	51	0	0	0	0	0
COc1ccc(CCNC(=O)C2CCN(Cc3nc4ccccc4[nH]3)CC2)cc1	80	0	0	0	0	0
CCOC(=O)C1=C(CSc2nc(-c3cccs3)ccc2C#N)OC(N)=C(C#N)C1c1ccc(F)cc1 (stereo unspecified)	0	0	0	0	-	-
CS(=O)(=O)N(CC(=O)N1CCOCC1)c1ccc(Oc2ccccc2)cc1	0	0	0	0	-	-
COc1cc(CN2CCN(Cc3cccc(Cl)c3)CC2)cc(OC)c1	73	0	0	0	0	0
O=C(COc1ccccc1)Nc1nccs1	0	0	0	0	-	-
O=C(c1ccc2cc[nH]c2c1)N1CCNCC1	0	0	0	0	-	-
COc1cccc(-c2cc(C(=O)N3CCC4(CC3)NC(=O)c3ccccc3N4)no2)c1	0	0	0	0	-	-
CCOc1cccc(/C=N/NC(=O)c2c[nH]c3ccccc23)c1O	0	0	0	0	-	-
Cc1cc(OCCCCNCCO)ccc1C(C)C	62	0	0	0	0	0
CC1CN(CCOc2ccc(Br)cc2Cl)CC(C)O1 (stereo unspecified)	51	0	0	0	0	0
Cc1ccc(C(C)C)cc1OCCn1cncn1	66	0	0	0	0	0
COc1cc(CN2CCN(C3CCCC3)CC2)cc(OC)c1OC	65	0	0	0	28	0	AlphaScreen DR=0
CC(C)n1cnc2c(N)nc(N3CCc4ccccc4C3)nc21	0	0	0	0	-	-
CCOc1cc(/C=N/Nc2nnc3c(n2)[nH]c2ccc(C)cc23)ccc1O	0	0	0	0	-	-
O=C(NCCNCc1ccccn1)c1cccs1	0	0	0	0	-	-
COc1cccc(CNc2cccc(C)c2)c1OC	78	0	0	0	0	0
Clc1cccc(Cl)c1OCCCn1ccnc1	52	0	0	0	0	0
CC(C)(C)c1cc(CN(CCO)Cc2cc(C(C)(C)C)c(O)c(C(C)(C)C)c2)cc(C(C)(C)C)c1O	0	0	0	0	-	-
COc1cccc(CN2CCN(Cc3cc(OC)c(OC)cc3[N+](=O)[O-])CC2)c1	76	0	0	0	0	0
O=C(NCc1cccnc1)C(=O)NCc1cccnc1	72	0	0	0	0	0
CCN(CC)S(=O)(=O)c1ccc(OC)c(NC(=O)c2cc(-c3ccccc3)nc3ccccc23)c1	0	0	0	0	-	-
Nc1c(C(=O)Nc2cccnc2)sc2nc(-c3ccccc3)cc(C(F)(F)F)c12	0	0	0	0	-	-
SMILES	MITF inh	GPR151 ag	FBW7 activator	TEAD-YAP inh	MITF confirm	AlphaScreen intf2	others
CC(C)(C)C(=O)N1CCC(c2nc3c(nnn3Cc3ccccc3)c(=O)[nH]2)CC1	71	0	0	0	0	0
O=c1cc(/C=C/c2ccc(O)cc2)nc2nn[nH]n12	57	0	0	0	39	0	AlphaScreen DR=0
CCc1ccc(CNc2ccc(N3CCOCC3)c(C(=O)O)c2)cc1	51.6	0	0	0	0	0
O=C(/C=C/c1ccc(-c2cccc(C(F)(F)F)c2)o1)c1ccco1	78	0	0	0	70	0	AlphaScreen DR=0
O=C1N[C@H](Cc2ccccc2)C(=O)N2CCN(C(=O)NCc3ccccc3)C[C@H]12	69	0	0	0	64	0	AlphaScreen DR=0
COc1ccc(F)c(CN2CCC(C3(CCc4ccccc4)NC(=O)NC3=O)CC2)c1 (stereo unspecified)	81	0	0	0	0	0
CN1CCCN(Cc2ccc([N+](=O)[O-])s2)CC1	52	0	0	0	0	0

From PubChem BioAssay
